This is a sample that favours compounds with a hit; in the whole collection about 0.97% have one here.
NTR1 agonist: NTR1 (human) agonism; actives 0.17% (n = 330,000); NTR1-U2OS beta-arrestin-GFP spot imaging, agonist mode; AID 493036; activation, % at 20 µM;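 active means activation at or above 40% of the spot to cytoplasm intensity ratio, with at least 20 cells analyzed; inconclusive means wells under 20 cells, flagged as cytotoxic or low count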;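 further: 0% = DMSO without peptide and 100% = 100 nM NTR1 peptide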
NOD2 RIPK2 PPI: inhibitors of human NOD2-RIPK2 interaction; CHO BLA complementation NOD2-RIPK2, CCF4 ratio; AID 624267; actives 0.38% (n = 360,000); inhibition, % at 4.98 µM; O43353; in the data active means inhibition above about 21%;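 further: 0% = vehicle only and 100% = reference blocker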
TLR9-MyD88 block: TLR9-MyD88 interaction inhibition. Q9NR96+Q99836. CHO BLA complementation TLR9-MyD88, CCF4 FRET ratio. inhibition, % at 4.98 µM. actives 0.21% (n = 340,000);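 active means inhibition above the mean over all tested compounds plus 3 SD, cut at about 21% in these data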;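 further: 0% = DMSO only wells and 100% = clavulanate BLA inhibitor control wells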
TLR4-MyD88 BLA: blocks binding of human TLR4 to MyD88 | inhibition, % at 8.4 µM | actives 0.18% (n = 200,000) | AID 861 | O00206+Q99836 | HeLa CL3-4 TLR4/MyD88 BLA complementation, FRET ratio; in the data active means inhibition above about 25%;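 further: 0% = vehicle and 100% = reference inhibitor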
Beta2AR agonist: activates human beta-2 adrenergic receptor causing internalization | P07550 | Am2.2-beta2AR cells, FAP receptor internalization, flow cytometry | response, % (test concentration not listed) | actives 0.43% (n = 340,000);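 active means response above a set limit, near 3 SD of response in nonfluorescent compounds, cut at about 42% in these data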
A1 inh: inhibitors of the anti-apoptotic protein A1, read as caspase activation | MEF A1-2A-BIM cells, Caspase-Glo 3/7 luminescence, 3 h; percent of clofoctol response, vehicle zero | caspase activation, % (concentration not given with the values) | actives 0.066% (n = 330,000);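 active means over half of replicate activation scores above 10%, or exactly half above 10 with the replicate mean above 10; inconclusive means replicate mean below 10 yet half the replicates above 10; inactive means over half of replicates below 10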
Beta2AR ag CP1: agonists of human beta-2 adrenergic receptor; shares compounds with Beta2AR agonist; Am2.2-beta2AR cells, FAP surface receptor, flow cytometry; active compounds read low; percent response (surface receptor), % at 10 µM; actives 25% (n = 1,100); AID 540358;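 active means surface receptor percent response at or below 58%, roughly 3 SD from nonfluorescent compounds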
B2AR FAP counter: counter-screen for beta-2AR agonists: fluorescence in Am2.2 cells; shares compounds with Beta2AR agonist; FAP fluorogen flow cytometry, fluorescence counterscreen; active compounds read low; 1,100 tested, under 10 active; calls only at 10 µM;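 active means percent response below a set limit in fluorescence channel 1 and below 50% in channel 8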
* hit, by the source's call; i = inactive; ? = inconclusive; · = no result given.

SMILES	NTR1 agonist	NOD2 RIPK2 PPI	TLR9-MyD88 block	TLR4-MyD88 BLA	Beta2AR agonist	A1 inh	Beta2AR ag CP1	B2AR FAP counter
COc1ccc(NC(=O)c2onc(C)c2Cl)cc1	-1.4	-3.9	-6.8	·	-3.0	-0.7	·	·
C[C@@H](NCCc1ccc(O)cc1)[C@@H](O)c1ccc(O)cc1	0.4	-0.2	-2.4	·	9.7	0.1	95.8	i
c1ccc(CNc2nc(N3CCN(Cc4ccccc4)CC3)nc3ccccc23)cc1	25.2	8.4	·	·	16.4	0.2	97.8	i
COc1cccc(C(=O)NCC2CCCN(C(=O)c3ccc(C=O)cc3)C2)c1OC (stereo not given)	-0.1	2.3	-2.8	·	-0.1	-0.7	·	·
Cc1ccc(S(=O)(=O)NN2C(=O)/C(=C\c3ccc(Cl)cc3)SC2=S)cc1	1.3	5.1	-4.7	·	-1.7	0.5	·	·
O=C(COC(=O)CCc1nc2ccccc2c(=O)[nH]1)NC1CCS(=O)(=O)C1 (stereo not given)	-0.4	2.8	-11.1	8.8	3.8	0.1	·	·
C=CCn1c(C)cc(C(=O)COc2ccc(N(C)S(=O)(=O)c3ccc(NC(C)=O)cc3)cc2)c1C	1.6	1.5	-1.9	·	44.2*	1.0	129.6	i
CC(=O)Nc1ccc(-c2nnc(SCc3ccc(C)cc3)n2C)cc1	-0.2	-0.7	9.2	-7.2	42.3*	0.2	67.2	i
CCCc1nc2oc3c(Cl)ncnc3c2c2c1CCCC2	4.4	-13.6	0.5	·	43.6*	0.6	90.1	i
CC(=O)Nc1ccc(Nc2cc(C)nc3c(-c4ccccc4)c(C)nn23)cc1	17.1	-0.1	4.4	-11.7	-6.9	0.1	·	·
N#Cc1cc(-c2ccccc2)nc(Oc2ccc(Cl)cc2)n1	13.5	-11.1	7.5	0.2	44.3*	0.3	49.7*	i
Cc1ccc(NC(=O)c2cc(-c3ccco3)on2)cc1	2.6	3.9	7.3	-11.0	1.6	-0.8	·	·
COc1ccc(-c2cc(C(F)(F)F)n3nc(C(=O)O)cc3n2)cc1OC	6.1	-8.9	-11.1	8.4	51.5*	-1.0	99.0	i
O=C(Nc1ccc2nc(-c3cccs3)c(-c3cccs3)nc2c1)N1CCOCC1	10.2	4.5	-0.1	1.4	59.1*	0.0	20.2*	i
CC(C)(C)OC(=O)N1CCC(CC2CC(c3ccccc3)=NO2)(C(=O)NCc2ccccc2)CC1 (stereo not given)	1.2	5.5	-0.7	·	-11.8	-0.7	·	·
Clc1ccccc1-c1ncnc2ccc(Br)cc12	-0.9	-1.0	·	-12.3	95.9*	-0.1	115.1	i
COc1ccc(C(=O)c2c(C)c3ccccc3n2CC(O)CNC(C)C)cc1 (stereo not given)	0.6	11.8	-0.8	10.7	43.6*	0.4	120.2	i
Cc1cccc(OCc2nnc(SCC(=O)NCC3CCCO3)n2C)c1 (stereo not given)	1.2	-1.8	-2.6	·	0.2	0.1	·	·
Cc1ccc(NC(=O)c2cc(N3C(=O)C=CC3=O)ccc2Cl)cc1C	-0.2	-5.7	-13.3	2.8	78.8*	0.2	100.6	i
CCOC(=O)N1CCN(c2ncnc3c2[nH]c2ccc(OC)cc23)CC1	1.3	-8.0	1.7	17.6	90.5*	0.0	124.2	i
COc1ccc(Nc2c(-c3ccc(OC)cc3)nc3cnccn23)cc1	1.7	-2.2	5.2	-12.5	0.5	0.1	·	·
Cc1cccc(C)c1N=Cc1c(C(F)(F)F)[nH][nH]c1=O	-0.5	-4.3	-0.9	11.2	3.1	0.3	·	·
C=CCNC(=O)CCc1nnc(C2(c3ccc(Cl)cc3)CCC2)o1	-1.3	-4.3	-6.9	17.3	-5.0	-0.7	·	·
CC1CCN(C(=O)C(C)Sc2nc(-c3ccccc3)cc(C(F)(F)F)n2)CC1 (stereo not given)	7.8	2.4	-2.5	-3.6	14.6	0.3	111.0	i
COc1ccc(Br)c(C(=O)OCC(=O)N2CCC(Cc3ccccc3)CC2)c1	9.2	-3.1	3.8	·	-5.9	·	·	·
SMILES	NTR1 agonist	NOD2 RIPK2 PPI	TLR9-MyD88 block	TLR4-MyD88 BLA	Beta2AR agonist	A1 inh	Beta2AR ag CP1	B2AR FAP counter
Cc1onc(-c2ccccc2)c1NC(=O)Nc1c(-c2ccccc2)noc1C	0.1	9.9	-9.6	-5.9	0.2	0.6	·	·
Cc1cccc(N2C(=O)Cc3ccccc3C2=O)c1	-0.6	1.4	3.5	·	12.8	1.0	·	·
CCN(CC)C(=O)Oc1cc(COC)nc(-c2ccccc2)n1	1.5	-5.1	·	·	-7.9	0.0	·	·
Cn1cc(CN2CCC(O)CC2)c(-c2ccc(Oc3ccccc3)cc2)n1	-0.5	9.4	-4.3	-9.3	-3.3	1.2	·	·
Cc1[nH]c(=O)c(C#N)c2c1CCCC2	2.6	-12.0	-16.8	2.5	-3.4	-0.1	·	·
COc1ccccc1C(=O)NC(=O)COC(=O)Cc1ccc(F)cc1	-0.1	-2.2	-1.6	·	58.5*	0.0	114.0	i
CCCCCn1c2c(c(=N)c3ccccc31)CCC2	3.4	-12.8	-3.6	·	-12.7	-0.7	·	·
CCCCCC(=O)Nc1ccc(N2CCN(C(=O)c3ccccc3)CC2)cc1	0.6	-0.5	-9.6	0.2	-2.7	-0.5	·	·
CS(=O)(=O)N1CCc2cc(C(=O)N3CCN(c4ccccc4)CC3)ccc21	-0.6	-2.9	-0.8	·	3.6	-0.5	·	·
COc1ccc(CN2CCC(Oc3ccc(C(=O)N4CCCCC4)cc3)CC2)cc1C	0.4	-12.3	0.2	·	33.3	-0.5	85.0	i
COc1ccc(S(=O)(=O)N(C)C)cc1NC(=O)CSc1nncs1	-1.0	-0.7	1.9	-8.7	-0.9	0.0	·	·
CSc1nnc(Cn2c(=O)sc3ccccc32)n1CCc1ccccc1	8.4	6.4	-0.8	14.6	-20.5	0.5	·	·
CC(C)NC(=O)c1ccc(S(=O)(=O)N(C)C)cc1	1.1	-6.0	-5.7	4.5	1.1	-0.5	·	·
N#Cc1ccc(C(=O)Nc2cc(S(=O)(=O)Nc3ccc(Cl)cc3)ccc2N2CCCCC2)cc1	6.4	-1.3	-3.9	-0.1	43.8*	0.7	102.9	i

Compound activity deposited in PubChem by several laboratories.
